Measurements published in the supplement of paper PMC9694430.

Experiments:
Experiment in all cases: thermal shift delta Tm vs DMSO control; higher = stronger stabilization (binding)
Conditions in all cases: 12.5 µM; protein concentration 2 µM
LOC_OS01G01410-cb001 = system: LOC_OS01G01410-cb001
Summary of the method: (§1)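 Rice kinase domain constructs, made in E. coli and purified, were placed in 96-well plates at 2 μM in 19.5 μl of 100 mM potassium phosphate pH 7.5, 150 mM NaCl, 10% glycerol and 5 × SYPRO Orange, with compound in DMSO. A temperature ramp from 25°C to 95°C at 0.05°C/s was used for differential scanning fluorimetry. The melting temperature shift is a triplicate mean compared with DMSO-only protein, derived from Boltzmann fits.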

LOC_OS01G02750-cb003 = system: LOC_OS01G02750-cb003
Summary of the method: as §1

LOC_OS01G10900-cb004 = system: LOC_OS01G10900-cb004
Summary of the method: as §1

LOC_OS01G13800-cb001 = system: LOC_OS01G13800-cb001
Summary of the method: as §1

LOC_OS01G14860-cb001 = system: LOC_OS01G14860-cb001
Summary of the method: as §1

LOC_OS01G21960-cb002 = system: LOC_OS01G21960-cb002
Summary of the method: as §1

LOC_OS01G39600-cb002 = system: LOC_OS01G39600-cb002
Summary of the method: as §1

LOC_OS01G48390-cb002 = system: LOC_OS01G48390-cb002
Summary of the method: as §1

LOC_OS01G51400-cb002 = system: LOC_OS01G51400-cb002
Summary of the method: as §1

LOC_OS01G52050-cb004 = system: T1, LOC_OS01G52050-cb004
T1 sequence (whole entry): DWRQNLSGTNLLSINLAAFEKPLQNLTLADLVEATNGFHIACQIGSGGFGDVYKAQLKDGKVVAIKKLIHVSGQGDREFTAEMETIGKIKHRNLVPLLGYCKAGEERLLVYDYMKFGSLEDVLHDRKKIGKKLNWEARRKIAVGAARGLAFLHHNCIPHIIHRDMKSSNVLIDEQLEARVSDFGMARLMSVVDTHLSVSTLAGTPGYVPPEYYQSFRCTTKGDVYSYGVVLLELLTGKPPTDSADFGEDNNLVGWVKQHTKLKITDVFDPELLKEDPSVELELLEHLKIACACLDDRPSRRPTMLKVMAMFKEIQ
Summary of the method: as §1

LOC_OS01G57100-cb003 = system: LOC_OS01G57100-cb003
Summary of the method: as §1

LOC_OS01G60330-cb001 = system: LOC_OS01G60330-cb001
Summary of the method: as §1

LOC_OS01G60700-cb002 = system: LOC_OS01G60700-cb002
Summary of the method: as §1

LOC_OS01G63280-cb003 = system: LOC_OS01G63280-cb003
Summary of the method: as §1

LOC_OS01G67340-cb003 = system: LOC_OS01G67340-cb003
Summary of the method: as §1

LOC_OS01G70970-cb002 = system: LOC_OS01G70970-cb002
Summary of the method: as §1

LOC_OS02G07810-cb001 = system: LOC_OS02G07810-cb001
Summary of the method: as §1

LOC_OS02G08530-cb003 = system: LOC_OS02G08530-cb003
Summary of the method: as §1

LOC_OS02G14120-cb001 = system: LOC_OS02G14120-cb001
Summary of the method: as §1

LOC_OS02G17970-cb001 = system: LOC_OS02G17970-cb001
Summary of the method: as §1
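Also: purified Escherichia coli-expressed rice kinase domain construct.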

Compound | thermal shift delta Tm (LOC_OS01G01410-cb001) [°C] | thermal shift delta Tm (LOC_OS01G02750-cb003) [°C] | thermal shift delta Tm (LOC_OS01G10900-cb004) [°C] | thermal shift delta Tm (LOC_OS01G13800-cb001) [°C] | thermal shift delta Tm (LOC_OS01G14860-cb001) [°C] | thermal shift delta Tm (LOC_OS01G21960-cb002) [°C] | thermal shift delta Tm (LOC_OS01G39600-cb002) [°C] | thermal shift delta Tm (LOC_OS01G48390-cb002) [°C] | thermal shift delta Tm (LOC_OS01G51400-cb002) [°C] | thermal shift delta Tm (LOC_OS01G52050-cb004) [°C] | thermal shift delta Tm (LOC_OS01G57100-cb003) [°C] | thermal shift delta Tm (LOC_OS01G60330-cb001) [°C] | thermal shift delta Tm (LOC_OS01G60700-cb002) [°C] | thermal shift delta Tm (LOC_OS01G63280-cb003) [°C] | thermal shift delta Tm (LOC_OS01G67340-cb003) [°C] | thermal shift delta Tm (LOC_OS01G70970-cb002) [°C] | thermal shift delta Tm (LOC_OS02G07810-cb001) [°C] | thermal shift delta Tm (LOC_OS02G08530-cb003) [°C] | thermal shift delta Tm (LOC_OS02G14120-cb001) [°C] | thermal shift delta Tm (LOC_OS02G17970-cb001) [°C]
NC(=O)c1ncn([C@@H]2O[C@H](CO)[C@@H](O)[C@H]2O)c1N [AICAR (Acadesine)] | 0.45 | 1.18 | 0.56 | 0.52 | 0.07 | 0.94 | -0.35 | 0.6 | 0.32 | 0.33 | 1.35 | 0.61 | 0.92 | 0.73 | -0.25 | 0.13 | 1.21 | 0.52 | 0.21 | 0.71
O=C(NOCC1CC1)c1ccc(F)c(F)c1Nc1ccc(I)cc1Cl | 1.01 | 11.3 | 1.62 | 0.71 | 1.37 | 1.16 | 1.41 | 1.28 | 0.54 | 2.25 | 2.41 | 2.82 | 2.16 | 0.93 | 0.18 | 1.09 | 1.23 | 1.11 | 1.97 | 1.54
CC(C)n1ncnc1-c1cn2c(n1)-c1ccc(O[C@@H](C)C(N)=O)cc1OCC2 | 0.47 | 1.25 | 0.08 | 0.67 | 0.28 | 0.8 | 0.74 | 0.6 | 0.1 | 0.31 | 0.54 | 0.84 | 1.39 | 0.36 | 0.34 | 0.21 | 1.33 | 0.19 | 0.43 | 1.55
CC(C)c1cnn2c(NCc3ccccc3)cc(NCCCCCCN)nc12 | 0.34 | 0.13 | 0.11 | -0.23 | 0.11 | 0.56 | -0.29 | 0.09 | -0.21 | 0.18 | 0.82 | 0.42 | 0.03 | 0.24 | -0.22 | 0.19 | 0.44 | 0.66 | -0.59 | 0.24
CC1Oc2cc(cnc2N)-c2c(nn(C)c2C#N)CN(C)C(=O)c2ccc(F)cc21 (stereo not given) | 0.52 | 1.64 | 0.21 | -0.23 | 0.3 | -0.18 | -0.18 | 2.07 | 0.44 | 0.41 | 3.37 | 0.4 | 0.4 | 0.16 | 0.4 | 0.35 | -0.27 | 2.75 | 6.77 | 0.31
CNC(=O)c1ccccc1Nc1nc(Nc2ccc(N3CCOCC3)cc2OC)ncc1Cl | 0.74 | 1.05 | 1.53 | -0.3 | 0.28 | 0.37 | -6.71 | 0.8 | 0.36 | 1.17 | 2.81 | 0.04 | 1.25 | 0.09 | 0.32 | 2.69 | 0.19 | 4.3 | 5.33 | 1.35
CCC[C@H](NC(=O)/C(C#N)=C/c1cccc(Br)n1)c1ccccc1 [Degrasyn (WP1130)] | -2.54 | -8.18 | 0.28 | 0.06 | -2.02 | 0.19 | -4.1 | -0.09 | -1.59 | -3.54 | 5.82 | 0.61 | 1.12 | -5.45 | -3.27 | 0.17 | 0.68 | -0.39 | -1.56 | 4.33
COc1ccc(F)c(F)c1C(=O)c1cnc(NC2CCN(S(C)(=O)=O)CC2)nc1N | 0.43 | -0.36 | 0.34 | -0.08 | 2.35 | 0.93 | 0.19 | 0.42 | -0.07 | -0.14 | 0.71 | 0.06 | 0.31 | -0.18 | 1.43 | 0.03 | 0.5 | 0.57 | -0.08 | -0.09
CCS(=O)(=O)Nc1ccc2c(c1)/C(=C(/Nc1ccc(CN3CCCCC3)cc1)c1ccccc1)C(=O)N2 [Hesperadin] | 1.67 | 4.74 | 0.26 | -0.97 | 4.63 | 3.67 | 7.78 | 0.03 | 0.3 | 6.95 | 1.29 | 4.08 | 0.7 | 1.11 | 6.7 | 9.09 | 1.1 | 5.73 | 13 | 0.3
Cn1cc(-c2ccc3ncc(Cc4ccc5ncccc5c4)n3n2)cn1 | 0.75 | 0.95 | 6.36 | 0.22 | 0.23 | 0.62 | 0.86 | 1.24 | 0.47 | 0.62 | 0.9 | 1.91 | 0.96 | 0.15 | 0.76 | 0.25 | 1.07 | 1.43 | 2.22 | 0.32
CC(C)(C)Cn1c(N)nc2ccc(-c3[nH]c(C(C)(C)C)nc3-c3ccc(F)cc3)nc21 | 0.51 | -0.68 | 0 | -0.49 | -0.02 | -0.11 | -0.5 | 1.19 | -0.1 | -0.09 | -3.53 | -0.79 | 0.1 | -0.16 | 0.92 | -0.04 | -0.18 | 0.38 | -1.12 | -0.24
C[S+]([O-])c1ccc(-c2nc(-c3ccc(F)cc3)c(-c3ccncc3)[nH]2)cc1 (stereo not given) | 1.61 | -0.29 | 0.57 | 0.79 | 2.49 | 1.22 | 0.18 | 0.4 | -0.08 | 0.5 | 1.65 | 1.11 | 1.91 | 1.11 | -0.03 | 0.63 | 1.46 | 1.44 | 1.3 | 0.84
COc1ccc(/C=C/C(=O)C2(C(=O)/C=C/c3ccc(OC)c(OC)c3)CCCCC2)cc1OC | 0.52 | 0.5 | 1.18 | 0.16 | 0.18 | 0.55 | 0.02 | 0.51 | 0.07 | 0.63 | 2.18 | 0.27 | 0.41 | 0.1 | 0.3 | 0.31 | 0.4 | 1.47 | 0.46 | 0.38
